This note sets out measurements from PubChem BioAssay AID2314 (National Center for Advancing Translational Sciences (NCATS), 2010).

The whole screen tested about 300,000 compounds, of which about 37,000 (12%) were called active. Only a selection was taken, and actives are over-represented in it overall. Values without a mark were called inactive. Cut-off read from the data, not from the text of the source: active = max response mostly above about 13% (no sharp cut-off); inactive = mostly below about 14%.

The nature of the assay: Cycloheximide Counterscreen for Small Molecule Inhibitors of Shiga Toxin. Note: read at 38.3 µM for the half of the compounds with a filed dose; 0% is about no effect. The following applies: cell reporter, cycloheximide protein synthesis inhibition counterscreen; stronger effect = higher value. On the technique in general: The purpose of a counterscreen is to sort out artefacts and off-target activity.
For the compound `NS(=O)(=O)c1ccc(CCNS(=O)(=O)c2cccc3cccnc23)cc1`, the max response was -5.53%.

Turning to `Cc1ccc(-c2cc(C(=O)N/N=C/C=C/c3ccccc3)n[nH]2)o1`, the max response was -1.74%.

As to `CC(C)COC(=O)n1c(=O)oc2ccc(S(=O)(=O)N3CCCCC3)cc21`, the max response was -3.35%.

Take `CCc1ccc(N(C(=O)c2csnn2)C(C(=O)NC2CCCCC2)c2cccnc2)cc1` (stereo not given): the max response was 6.38%.

With `Cc1[nH]c2ccccc2c1C(=O)CN1CC(C)CC(C)C1` (stereo not given), the max response is -1.83%.

Regarding `CCc1nc(N2CCN(c3nc(C)cc(C)n3)CC2)c2oc3ccccc3c2n1`, the max response is 2.99%.

As to `CC(=O)Nc1cccc(Nc2nc(-c3cccs3)nc3ccccc23)c1`, the max response is 13.3%.

As to `Cc1csc(NC(=S)Nc2cccc(Cl)c2)n1`, the max response is 41.1% (active).

`CCCn1c(CCNc2nc(-c3ccc(OC)cc3)cs2)nc2ccccc21`: the max response is 6.09% (active).

As for `Cc1ccc(OCCCC(=O)NC(C)c2ccccc2)c(C)c1` (stereo not given), the max response is 6.31%.

Consider `CCOc1ccc(NC(=O)C2CCN(C(=O)N3CCOc4ccccc43)CC2)cc1`, for which the max response is -1.22%.

In the case of `Cc1ccc(S(=O)(=O)N2CCN(C(=O)N3CCOCC3)CC2)c(C)c1`, the max response is -0.587%.

As to `O=S(=O)(NCc1ccco1)c1cnc(Cl)c(Cl)c1`, the max response was -2.82%.

With `N#Cc1ccsc1NC(=O)CN1CCN(S(=O)(=O)c2cc(Cl)ccc2Cl)CC1`, the max response was -2.08%.

As for `CCc1ccc(CN(C)Cc2nc(Cc3ccccc3)no2)nc1`, the max response is 0.562%.

For `CN1CCN(Cc2c(C(=O)N3CCc4ccccc4C3)nc3ccc(Cl)cn23)CC1`, the max response was -1.69%.

Regarding `Cc1nc(C)c(C(=O)Nc2ccc(C)c(F)c2)o1`, the max response was 5.75%.

On to `O=C(NCCc1ccccc1)Oc1ccc(Cl)cc1`, for which the max response is 48.1% (active).

In the case of `Cc1ccc(S(=O)(=O)NCC2CCC(C(=O)N3CCOCC3)CC2)cc1` (stereo not given), the max response was 3.28%.

As to `CCn1c(SCC(=O)NC2=NCCS2)nnc1C(C)NC(=O)c1ccccc1F` (stereo not given), the max response is -2.33%.

Take `COCCNC(=O)COc1ccc(N(C)S(=O)(=O)c2ccc3ccccc3c2)cc1`: the max response was -5.19%.

As to `O=C(Nc1nnc(CCc2ccccc2)s1)C1CCCO1` (stereo not given), the max response is 14.8% (active).

As for `CN1C(=O)c2ccc(NC(=O)C3CCCCC3)cc2C1=O`, the max response was 1.88%.

As for `Cc1ccc(C(=O)N/C(=C/c2cccnc2)C(=O)O)cc1`, the max response is -0.563%.

On to `COC(=O)c1cc2c(ccn2C)n1C`, for which the max response is -8.1%.

Take `CC(=NCc1ccc2c(c1)OCO2)c1c(O)[nH]c(=O)[nH]c1=O`: the max response is -1.94%.

Take `CNC(=O)CSc1nnc(CCc2ccccc2)n1-c1ccccc1`: the max response is 1.1%.

With `Cc1occc1C(=O)Nc1cccc(Cn2cccn2)c1`, the max response is 10.7%.

With `CCOC(=O)c1sc(NC(=O)CSc2nc(C)cc(C(F)(F)F)n2)c(C#N)c1C`, the max response was 1.11%.

Consider `CN(C)CCOC1c2ccccc2-c2ccccc21`, for which the max response was 0.251%.

For the compound `COc1cc(/C=C/C(=O)N2CCc3ccccc3C2)cc(OC)c1OC`, the max response was 0.558%.

For the compound `COc1ccc(S(=O)(=O)N2CCCC(C(=O)Nc3ccc(NC(=O)c4ccccn4)cc3)C2)cc1` (stereo not given), the max response was 40.2% (active).

Regarding `O=C(O)c1c(NC(=O)N2CCCC2)sc2c1CCCC2`, the max response is 25.7% (active).

Turning to `C#CCSc1nnc(-c2sc3ccccc3c2Cl)o1`, the max response is 46.5% (active).

As to `COc1ccc(S(=O)(=O)N2CCC(C(=O)NCCC(=O)NCc3cccc(OC)c3)CC2)cc1`, the max response is -2.91%.

For the compound `O=C(NCCOc1cccnc1)c1ccc(OC2CCN(Cc3ccccn3)CC2)cc1`, the max response is 10.4%.

In the case of `CN(Cc1c(F)cccc1Cl)S(=O)(=O)c1cccs1`, the max response is -2.55%.

`CCOC(=O)c1c(C)[nH]c(C)c1S(=O)(=O)N(C)CC(=O)Nc1ccccc1C`: the max response was -6.33%.

Turning to `CCOC(=O)C1CCCN(S(=O)(=O)c2ccc3c(c2)C(C)(C)C(=O)N3C)C1` (stereo not given), the max response is -2.15%.

Regarding `O=[N+]([O-])c1cc(S(=O)(=O)CCCN2CCOCC2)ccc1F`, the max response was -6.03%.

For `Cn1cc(Cl)c(C(=O)NNC(=S)Nc2cccc(Cl)c2)n1`, the max response was 42% (active).

Regarding `Cc1cc(C)n(CCNS(=O)(=O)c2ccc(Cl)cc2)n1`, the max response is -1.13%.

In the case of `Cc1cc(C)c2c(=O)[nH]c(SCC(=O)Nc3ccc(Br)cc3)nc2n1`, the max response was -1.25%.

As for `COc1cc(NC(=O)C2CCN(c3cnccn3)CC2)cc(OC)c1`, the max response was -1.38%.

Consider `Cc1ccc(CN2CCNC(=O)C2CC(=O)NCc2csc(C(C)C)n2)cc1` (stereo not given), for which the max response was -3.12%.

`O=C(NNC(=S)NC(=O)c1cn(-c2ccccc2)nc1-c1ccccc1)c1ccncc1`: the max response is 2.78%.

Regarding `Cc1ccc(NC(=O)CC2S/C(=N/N=C3\CCCc4ccccc43)NC2=O)cc1` (stereo not given), the max response was -4.9%.

Consider `COc1ccc(C2CC(c3cccs3)=NN2c2ccc(F)cc2)cc1OC` (stereo not given), for which the max response is 15.3%.

With `O=C(CC(c1ccccc1)c1ccccc1)NCC(O)c1ccc([N+](=O)[O-])cc1` (stereo not given), the max response was -4.98%.

Regarding `O=C(N/N=C/c1cccc(OCc2ccccc2)c1)c1ccc(Br)o1`, the max response was 47.1% (active).

As for `Cc1nonc1NC(=O)CSc1nc2ccccc2cc1C#N`, the max response is 29.2%.

`O=[N+]([O-])c1cccc(S(=O)(=O)NCc2ccccn2)c1`: the max response is -2.36%.

Consider `CC(C)COP(=O)(c1ccc(N(C)C)cc1)C(Nc1ccccc1)c1cccnc1` (stereo not given), for which the max response was -7.16%.

`C=C(C)COc1ccc(-c2ncncc2-c2ccc(OC)cc2)c(O)c1`: the max response was 13.2%.

On to `CC1CN(CCCOc2ccccc2-c2ccccc2)CC(C)O1` (stereo not given), for which the max response was -3.01%.

As for `COC(=O)c1ccc(C(=O)OC)c(NC(=S)N2CCN(c3ccc(F)cc3)CC2)c1`, the max response is -7.21%.

As for `CC(=O)c1nc2ccccc2n1Cc1ccccc1`, the max response is -1.93%.

For the compound `Cc1cc(NC(=O)c2cnn3cccnc23)n(-c2ccccc2)n1`, the max response is 0.387%.

As to `Cc1cc(NC(=O)c2cccc(N3C(=O)CCC3=O)c2)no1`, the max response was -2.26%.

Regarding `O=C(c1ccc(OC2CCN(C(=O)c3cccnc3)CC2)cc1)N1CCCCCC1`, the max response is -1.68%.

As for `CCN(c1ccc2c(c1)OCO2)S(=O)(=O)c1cc(Br)cc2c1N(C(=O)C1CC1)CC2`, the max response is 10.1%.

As for `COc1ccc2c(-c3ccccc3)cc(SCC(=O)N(C)C3CCS(=O)(=O)C3)nc2c1` (stereo not given), the max response was -1.72%.

For the compound `O=C(/C=C/c1ccccc1)c1ccoc1`, the max response was 40.4% (active).

Take `NS(=O)(=O)c1ccccc1NC(=O)c1c(O)c2ccccc2[nH]c1=O`: the max response is 41.2% (active).

For the compound `COc1ccc(Cc2nc3ccc(C(=O)N4CCC(N(C)C)C4)cc3o2)cc1` (stereo not given), the max response was 7.38%.

As to `CCCCCCCN=C(C)c1ccccc1O`, the max response is -3.52%.

As to `CC(Sc1cccc[n+]1[O-])C(=O)Nc1cccc(S(=O)(=O)N2CCOCC2)c1` (stereo not given), the max response is -2.05%.

As for `Cc1ccc(C(=O)NC(=S)NCc2cccnc2)cc1`, the max response is 18.8%.

On to `COCCCC1CCN(C(=O)C2CCC(=O)N(C3CCCCCC3)C2)CC1` (stereo not given), for which the max response is -2.1%.

Regarding `Cc1ccc2cc(C)c(N3CCN(c4ccc(F)cc4)CC3)nc2c1`, the max response is 10.1%.

As for `CCOC(=O)c1c(C(C#N)C#N)cc(C)nc1C`, the max response is 1.41%.

Take `Cc1nn(Cc2ccc(C(=O)N3N=C(C(F)F)CC3(O)C(F)F)cc2)c(C)c1[N+](=O)[O-]` (stereo not given): the max response was -2.42%.

Regarding `CCC1CCCCN1C(=S)Nc1ccc(C(C)=O)cc1` (stereo not given), the max response was 8.58% (active).

On to `CC(C)(C)C1CCC(=NNC(=O)c2cc(-c3ccccc3)n[nH]2)CC1` (stereo not given), for which the max response is 5.64%.

Take `COc1cc(C(=O)NCc2cc3cc(Cl)ccc3n2C)cc(OC)c1OC`: the max response is 9.33%.

With `O=C(Nc1cccc(F)c1)[C@@H]1CCCN1`, the max response is -0.0627%.

For `COc1cc(NC(=S)NCc2ccco2)c(OC)cc1Cl`, the max response was -2.3%.

Consider `O=c1[nH]c(CCl)nc2cc(-c3ccc(Cl)cc3)sc12`, for which the max response is 3.01%.

As for `Cc1cc(Nc2ccccc2)n(C(=O)c2ccc(N)cc2)n1`, the max response is 24% (active).

In the case of `CCCc1cc(=O)oc2cc(OCC(=O)Nc3ccc(CN4CCOCC4)cc3)c(Cl)cc12`, the max response is -3.2%.

On to `O=C(CCc1c[nH]c2ccccc12)NCCOc1ccccc1`, for which the max response is 25.1%.

On to `O=C(O)c1cccc(N2C(=O)Nc3ccccc3N2O)c1`, for which the max response is 24.6% (active).

With `CCn1c(SCC(=O)NC2CC2)nnc1-c1ccccn1`, the max response is 7.07%.

For the compound `Cc1ccc(NC(=O)NC2CCCCC2)cc1S(=O)(=O)N1CCOCC1`, the max response is -2.12%.

For `Cc1c(OC(C)C(=O)NCC2CCC(C(=O)O)CC2)ccc2c1oc(=O)c1ccccc12` (stereo not given), the max response is -1.17%.

Regarding `COc1cccc(NC(=O)Cc2ccc(C)cc2)c1`, the max response is 27.5% (active).

`COc1ccc(C2=NS(=O)(=O)N(C)C(C(=O)NC(C)c3ccccc3)=C2)cc1` (stereo not given): the max response is -2.97%.

In the case of `CC(=O)Nc1ccc(S(=O)(=O)Nc2nccc(/C=C/c3ccccc3F)n2)cc1`, the max response was -1.75%.

For `O=C(Nc1ccncc1)Nc1ccc(F)cc1`, the max response is 21.6% (active).

Turning to `CC(C)CC(=O)N1CCN(Cc2cccc(Cl)c2)CC1`, the max response is -0.27%.

In the case of `CCN(CC)Cc1c(C(=O)N/N=C/c2cccc(OCc3ccc(F)cc3)c2)nnn1-c1nonc1N`, the max response is 8.82%.

As to `Cc1nc(C)c(-c2csc(NCCc3ccccc3)n2)s1`, the max response was 13.4% (active).

In the case of `CCC(NC(=O)c1cc(COc2ccc(F)c(F)c2)on1)c1ccncc1` (stereo not given), the max response is 33.7% (active).

For `COC(=O)c1ccc(CSc2ccccc2C)o1`, the max response is -1.75%.

On to `CC(C)CNS(=O)(=O)c1ccc(CCC(=O)NCc2ccc(Cl)cc2)cc1`, for which the max response was -1.7%.
